Shown are actives, neighbours in structure and some others; about 7% of the full set was active somewhere.
BAZ2B inh – BAZ2B (human) inhibition | hit rate 4.4% among 360,000 | Potency, µM (top dose mostly 114 µM), for inactives: at the top dose activity change, negative = inhibition, actives largely listed as inhibitors | Q9UIF8 | AlphaScreen BAZ2B-H3K14Ac peptide displacement; further: potency means the concentration at half of the fitted maximal effect; on the % scale 0 is the no-effect control and ±100 the full control effect; nearly all actives have a fitted effect of over 60% in size
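Protein-peptide AlphaScreen: BAZ2B 50 nM, b-H3K14Ac 50 nM, 1x PBS pH 7.4 + 0.01% Tween-20. Preincubation 30 min RT; cpd 30 min RT (top 110 uM); beads 20 min RT, light-protected.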
HP1b binding inh – inhibitors of HP1-beta chromodomain binding to methylated histone tails. P83916. AlphaScreen HP1-beta / biotin-H3K9me3 peptide binding. Potency, µM (doses to about 114 µM), for the others: at the top dose activity change, negative = inhibition, hits mostly inhibitors. hit rate 0.56% among 390,000; further: potency means the concentration at half of the fitted maximal effect; nearly all actives have a fitted effect of over 70% in size
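Compound inhibition of the preformed complex between 50 nM HP1-beta and 50 nM biotinylated H3K9me3 peptide was read by AlphaScreen. Buffer was PBS pH 7.4 with 0.01% Tween-20. Incubations ran 30 min at room temperature, with 10 ug/mL donor/acceptor beads.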
PLK1 PBD block – PLK1 (human) polo-box domain binding inhibition | P53350 | Plk1 PBD binding of FITC phosphopeptide, fluorescence polarization | Potency, µM, for inactives: max response, negative = inhibition, most hits filed as inhibitors | hit rate 2.8% among 360,000; further: potency means the concentration at half of the fitted maximal effect; series mostly up to about 57 µM; on the % scale 0 is the no-effect control and ±100 the full control effect; nearly all actives have a fitted effect of over 65% in size
JMJD2A Tudor inh – inhibitors of human JMJD2A Tudor domain. O75164. AlphaScreen JMJD2A-Tudor / H3K4me3 peptide binding. Potency, µM (doses to about 114 µM), for inactives: at the top dose activity change, negative = inhibition, hits mostly inhibitors. hit rate 4.4% among 390,000; further: potency means the concentration at half of the fitted maximal effect; on the % scale 0 is the no-effect control and ±100 the full control effect; nearly all actives have a fitted effect of over 50% in size
KAT2A inh – inhibitors of human GCN5L2 histone acetyltransferase | hit rate 0.21% among 390,000 | GCN5L2 HAT assay, ThioGlo1 CoA-SH fluorescence | Potency, µM (highest dose often 58.9 µM), for inactives: top-dose activity change, negative = inhibition, usual class: inhibitors; further: potency means the concentration at half of the fitted maximal effect; on the % scale 0 is the no-effect control and ±100 the full control effect
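GCN5L2 (20 nM) in 50mM HEPES pH 7.5, 0.1mM EDTA, 0.01% Tween-20 preincubated 15 min with compounds at room temperature. Reaction started with H3(1-25) 75uM, acetyl-CoA 70uM, ThioGlo1 50uM; CoA-thiol fluorescence (Ex340/Em540) read at 0 and 20 min.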
PI5P4K alpha inh – PI5P4K alpha (human) kinase inhibition; P48426; PI5P4Kalpha enzyme, ADP-Glo luminescence, 60 min; hits give low values; max response, %; hit rate 1.2% among 330,000; active means max response of -50% or lower; inconclusive means between -30% and -50%; inactive means -30% or higher; further: value at the top dose of about 77 µM; on the % scale 0 is the no-effect control and ±100 the full control effect
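Controls without substrate or without enzyme flank wells where PI5P4Kalpha converts substrate using 5 microM ATP (final). Incubation lasts 60 minutes at room temperature; ADP formed is read by ADP-Glo luminescence.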
Starred values were filed as active, the others as inactive; [ ] = remark or other dose. Unless noted, the call rests on the fitted dose curve; in most records, active means well fitted curve in the direction sought with a large enough effect; inconclusive means small, poorly fitted or top-dose-only effect, or another doubt; inactive means no such curve, though single readings can be large; an effect the other way counts as inactive or inconclusive.

How did COc1cc(CNC2CCCCC2OC)cc(OC)c1 (centres undefined) do in these assays?
BAZ2B inh: 56µM*; HP1b binding inh: inconclusive; PLK1 PBD block: -2%; JMJD2A Tudor inh: 5.6µM*; KAT2A inh: 4%; PI5P4K alpha inh: -7

How did CCOC1=C2[C@H](c3cccs3)N(S(=O)(=O)c3ccc(C)cc3)C[C@H]2n2c(=O)n(-c3ccccc3)c(=O)n2C1 do in these assays?
PLK1 PBD block: -9%; PI5P4K alpha inh: 9

What do the screens show for `CCCc1cc(=O)[nH]c(SCc2nc(-c3ccccc3)no2)n1`?
BAZ2B inh: -3%; HP1b binding inh: 21%[57 µM]; JMJD2A Tudor inh: -6%; KAT2A inh: -1%

How did Cc1ccc2nc(-c3ccc(NC(=O)CNC4CC4)cc3)sc2c1 do in these assays?
BAZ2B inh: 45µM*; HP1b binding inh: -20%; PLK1 PBD block: 2%; JMJD2A Tudor inh: inconclusive; KAT2A inh: -3%; PI5P4K alpha inh: 11

Results for N=C1C(c2nc(-c3cccc([N+](=O)[O-])c3)cs2)=C(O)CN1NC(=O)c1ccco1 ?
HP1b binding inh: 0%; PLK1 PBD block: -30%; JMJD2A Tudor inh: -27%; KAT2A inh: -6%; PI5P4K alpha inh: -55*

How did C/C(=C(/CCOC(=O)C(C)C)SS/C(CCOC(=O)C(C)C)=C(\C)N(C=O)Cc1cnc(C)nc1N)N(C=O)Cc1cnc(C)nc1N do in these assays?
KAT2A inh: -1%

How did Cc1ccc(-c2cc[n+](Cc3ccccc3)cc2)cc1 do in these assays?
BAZ2B inh: -17%; HP1b binding inh: -8%; PLK1 PBD block: 19µM*; JMJD2A Tudor inh: inconclusive; KAT2A inh: -5%; PI5P4K alpha inh: -14

How did CCCN(CCC)S(=O)(=O)c1ccc(C(=O)OCCN2C(=O)c3cccc4c(N5CCOCC5)ccc(c34)C2=O)cc1 do in these assays?
BAZ2B inh: 24%; HP1b binding inh: 69%; PLK1 PBD block: 15µM*; JMJD2A Tudor inh: 23%; KAT2A inh: -24%; PI5P4K alpha inh: -5

How did Cc1nn(CC(O)CN2c3ccccc3Sc3ccccc32)c(C)c1Br (centres undefined) do in these assays?
BAZ2B inh: inconclusive; HP1b binding inh: inconclusive; PLK1 PBD block: 3.8µM*; JMJD2A Tudor inh: inconclusive; KAT2A inh: -10%; PI5P4K alpha inh: 7

How did OC(C#Cc1ccccn1)c1cccs1 (centres undefined) do in these assays?
BAZ2B inh: 7.1µM*; HP1b binding inh: inconclusive; PLK1 PBD block: 30µM*; JMJD2A Tudor inh: 45µM*; KAT2A inh: 2%; PI5P4K alpha inh: -6

Results for CNC(=S)n1cnc(N)n1 ?
BAZ2B inh: -12%; HP1b binding inh: 27%; PLK1 PBD block: -15%; JMJD2A Tudor inh: -13%; KAT2A inh: -10%; PI5P4K alpha inh: -2

What do the screens show for `O=C(CCS(=O)(=O)c1ccc(Br)cc1)NCc1cccs1`?
BAZ2B inh: 50µM*; HP1b binding inh: 50µM*; PLK1 PBD block: inconclusive; JMJD2A Tudor inh: 35µM*; KAT2A inh: -1%; PI5P4K alpha inh: 0

What do the screens show for `CCc1ccc(NC(=O)C(=O)NCC(c2cccnc2)N2CCOCC2)cc1` (centres undefined)?
BAZ2B inh: inconclusive; HP1b binding inh: -5%; JMJD2A Tudor inh: -31%; KAT2A inh: -9%

What do the screens show for `O=C(CSc1nnc(-c2ccccc2)c(-c2ccccc2)n1)NCc1ccco1`?
BAZ2B inh: inconclusive; HP1b binding inh: inconclusive; PLK1 PBD block: 21µM*; JMJD2A Tudor inh: -37%[57.1 µM]; KAT2A inh: -3%; PI5P4K alpha inh: -20

What do the screens show for `N#Cc1c(-c2ccco2)cc(-c2ccc(F)cc2)nc1N`?
BAZ2B inh: -11%; HP1b binding inh: 54%; PLK1 PBD block: inconclusive; JMJD2A Tudor inh: -24%; KAT2A inh: -12%; PI5P4K alpha inh: -64*

Results for O=C(OCCN1C(=O)c2cccc3c(N4CCOCC4)ccc(c23)C1=O)c1ccc(Cl)cc1 ?
BAZ2B inh: 82%; HP1b binding inh: 161%; PLK1 PBD block: inconclusive; JMJD2A Tudor inh: 74%; KAT2A inh: -3%; PI5P4K alpha inh: 16

Results for COc1ccc(N2CCN(C(=O)CCC(=O)N3Cc4ccccc4Oc4ncccc43)CC2)cc1 ?
BAZ2B inh: 40µM*; HP1b binding inh: 5%; PLK1 PBD block: -3%; JMJD2A Tudor inh: -27%; KAT2A inh: 1%; PI5P4K alpha inh: 2

What do the screens show for `CC1(c2nc3ccccc3[nH]2)CCCC2=Nc3ccccc3CN21` (centres undefined)?
PLK1 PBD block: -13%; PI5P4K alpha inh: -2

How did Nc1ncc(Br)cc1S(=O)(=O)Nc1ccccc1F do in these assays?
BAZ2B inh: -4%; HP1b binding inh: 34%; PLK1 PBD block: -2%; JMJD2A Tudor inh: -6%; KAT2A inh: 3%; PI5P4K alpha inh: 0

Results for CN1CCN(Cc2ccc(Sc3ccc(Cl)cc3)c([N+](=O)[O-])c2)CC1 ?
BAZ2B inh: 32µM*; HP1b binding inh: -29%; PLK1 PBD block: -18%; JMJD2A Tudor inh: inconclusive; KAT2A inh: -1%; PI5P4K alpha inh: 8

How did Oc1ccccc1/C=N/Nc1nc2ccccc2o1 do in these assays?
BAZ2B inh: -2%; HP1b binding inh: 31%; PLK1 PBD block: 0%; JMJD2A Tudor inh: -24%; KAT2A inh: -11%; PI5P4K alpha inh: -1

Results for COc1ccc(-n2c(O)c(/C=N/NS(=O)(=O)c3cccc([N+](=O)[O-])c3)c3ccccc3c2=O)cc1OC ?
BAZ2B inh: 50µM*; HP1b binding inh: 3%; PLK1 PBD block: 22%; JMJD2A Tudor inh: inconclusive; KAT2A inh: -13%; PI5P4K alpha inh: -10

Results for O=C(CN1C(=O)C2CCCCC2C1=O)Nc1ccc(OC(F)F)c(Cl)c1 (centres undefined) ?
BAZ2B inh: 2%; HP1b binding inh: 23%; PLK1 PBD block: -9%; JMJD2A Tudor inh: -15%; KAT2A inh: 1%; PI5P4K alpha inh: 1

What do the screens show for `O=C1CN(C(=O)COC(=O)[C@@H]2CCCN2S(=O)(=O)c2ccc(Cl)cc2)c2ccccc2N1`?
HP1b binding inh: 7%; PLK1 PBD block: -3%; JMJD2A Tudor inh: -12%; KAT2A inh: 1%; PI5P4K alpha inh: -4

What do the screens show for `C=CCn1c(SCc2ccc(C#N)cc2)nnc1-c1ccccc1`?
BAZ2B inh: -1%; HP1b binding inh: 39%; PLK1 PBD block: -2%; JMJD2A Tudor inh: -7%; KAT2A inh: -4%

What do the screens show for `O=c1c2ccccc2sc2c(CO)ccc(NCCN3CCCCC3)c12`?
HP1b binding inh: inconclusive; PLK1 PBD block: 0%; JMJD2A Tudor inh: 50µM*; PI5P4K alpha inh: 14

High-throughput results deposited in PubChem BioAssay by National Center for Advancing Translational Sciences (NCATS).
